# Experimental data: the supplement of paper PMC12494721
# Where a name gives a salt, the structure may show the parent alone.
# Key:
# Conditions in all cases: incubation time: 27 h, anaerobic, 37 °C;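 for the amine columns active = adjusted P below 0.05 in both replicates with a change the same way and a mean fold change under 0.8 or over 1.25; inactive = the rest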
# [1] = test system: Clostridium sporogenes DSM 1664; experiment: growth (OD595) fold change vs plate DMSO controls (fold change (ratio)); higher = more growth
# How it was run: (§1)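 Anaerobic 27 h, 37 °C mGAM 96-well cultures were shaken, then read for absorbance at 595 nm. Values were blank-subtracted and corrected for compound background using 20 µM compound solutions in water. A calibration factor of 5 converted them to OD. Growth is the fold change versus the median of plate DMSO controls. Fold changes above 1.5 were set to NA, and values are the mean of 2 biological replicates.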
# Escherichia coli IAI1 [2] = experiment: as above
# How it was run: as §1
# [3] = test system: Klebsiella aerogenes DSM 30053; experiment: as above
# How it was run: as §1
# [4] = test system: Ruminococcus gnavus DSM 108212; experiment: as above
# How it was run: as §1
# [5] = test system: Klebsiella aerogenes DSM 30053; experiment: fold change of Histamine concentration vs plate DMSO controls (fold change (ratio)); higher = more amine produced, active = hit call of the paper (significant change in both replicates, either direction)
# How it was run: (§2)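 Extracts of whole anaerobic mGAM cultures were analysed for amines by LC–triple-quadrupole MS with dynamic MRM and external calibration curves, with drift corrected within batch. Four gut strains were grown at 37 °C for 27 h in 80 µL wells with compounds at 20 µM final, sweeteners at 50 µM final. Each value expresses fold change over plate DMSO controls. The average of 2 biological replicates is shown.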
# [6] = test system: Clostridium sporogenes DSM 1664; experiment: fold change of Tryptamine concentration vs plate DMSO controls (fold change (ratio)); higher = more amine produced, active = hit call of the paper (significant change in both replicates, either direction)
# How it was run: as §2
# [7] = test system: Ruminococcus gnavus DSM 108212; experiment: as above
# How it was run: as §2
# Escherichia coli IAI1 [8] = experiment: fold change of Putrescine concentration vs plate DMSO controls (fold change (ratio)); higher = more amine produced, active = hit call of the paper (significant change in both replicates, either direction)
# How it was run: as §2
# [9] = test system: Klebsiella aerogenes DSM 30053; experiment: as above
# How it was run: as §2
# Escherichia coli IAI1 [10] = experiment: fold change of Cadaverine concentration vs plate DMSO controls (fold change (ratio)); higher = more amine produced, active = hit call of the paper (significant change in both replicates, either direction)
# How it was run: as §2
# [11] = test system: Klebsiella aerogenes DSM 30053; experiment: as above
# How it was run: as §2
# [12] = test system: Ruminococcus gnavus DSM 108212; experiment: fold change of 2-Phenylethylamine concentration vs plate DMSO controls (fold change (ratio)); higher = more amine produced, active = hit call of the paper (significant change in both replicates, either direction)
# How it was run: as §2
SMILES,growth [1],growth (Escherichia coli IAI1 [2]),growth [3],growth [4],fold change of Histamine concentration [5],fold change of Tryptamine concentration [6],fold change of Tryptamine concentration [7],fold change of Putrescine concentration (Escherichia coli IAI1 [8]),fold change of Putrescine concentration [9],fold change of Cadaverine concentration (Escherichia coli IAI1 [10]),fold change of Cadaverine concentration [11],fold change of 2-Phenylethylamine concentration [12]
"CC(C)NC[C@@H](O)COc1ccc(CC(N)=O)cc1 [(R,+) Atenolol] (20 µM)",1.19,1.01,1.12,1.16,0.951 (inactive),1.05 (inactive),1.06 (inactive),1.19 (inactive),1.02 (inactive),0.921 (inactive),1.04 (inactive),1.08 (inactive)
CC(=O)N[C@@H](CS)C(=O)O [Acetylcysteine] (20 µM),0.935,1.07,0.967,0.985,1.14 (inactive),1.07 (inactive),0.993 (inactive),1.03 (inactive),1.02 (inactive),1.02 (inactive),0.987 (inactive),1 (inactive)
CCOc1ccccc1OC(c1ccccc1)C1CNCCO1 (centres undefined) [Reboxetine mesylate] (20 µM),1.03,1.16,1.07,1.08,1.01 (inactive),0.997 (inactive),1.04 (inactive),1.03 (inactive),1.01 (inactive),0.926 (inactive),1 (inactive),1.03 (inactive)
Nc1nc2n[nH]nc2c(=O)[nH]1 [Azaguanine-8] (20 µM),0.886,1.05,1.01,0.846,1.04 (inactive),0.988 (inactive),0.924 (inactive),1.01 (inactive),0.968 (inactive),1.01 (inactive),1.03 (inactive),0.882 (inactive)
N=C(N)NCCN1CCCCCCC1 [Guanethidine sulfate] (20 µM),1.13,0.988,1.1,0.933,0.834 (inactive),1.07 (inactive),1.1 (inactive),0.97 (inactive),0.953 (inactive),0.9 (inactive),1.04 (inactive),1.11 (inactive)
CC(=O)N(CC(O)CN(C(C)=O)c1c(I)c(C(=O)NCC(O)CO)c(I)c(C(=O)NCC(O)CO)c1I)c1c(I)c(C(=O)NCC(O)CO)c(I)c(C(=O)NCC(O)CO)c1I (centres undefined) [Iodixanol] (20 µM),0.85,0.989,1.03,1.01,0.962 (inactive),1.02 (inactive),0.886 (inactive),1.04 (inactive),1 (inactive),0.988 (inactive),0.991 (inactive),0.815 (inactive)
CCCCS(=O)(=O)N[C@@H](Cc1ccc(OCCCCC2CCNCC2)cc1)C(=O)O [Tirofiban hydrochloride] (20 µM),0.927,0.983,1.01,1.11,0.975 (inactive),0.943 (inactive),1.03 (inactive),0.994 (inactive),1 (inactive),1 (inactive),1.01 (inactive),1.02 (inactive)
NCc1ccccc1CC(=O)N[C@@H]1C(=O)N2C(C(=O)O)=C(CSc3nnnn3CC(=O)O)CS[C@H]12 [Ceforanide] (20 µM),0,1.11,1.08,0.307,0.726 (inactive),0.0212 (active),0.0541 (active),1.91 (active),1.09 (inactive),1.95 (active),1.07 (inactive),0.0519 (active)
C[C@@H]1C[C@H]2[C@@H]3CCC4=CC(=O)C=C[C@]4(C)[C@@]3(Cl)[C@@H](O)C[C@]2(C)[C@@]1(OC(=O)c1ccco1)C(=O)CCl [Mometasone furoate] (20 µM),1.08,0.984,1.14,1.04,0.923 (inactive),0.991 (inactive),0.889 (inactive),1.02 (inactive),1 (inactive),1.03 (inactive),1.03 (inactive),0.898 (inactive)
CN(C)CCC=C1c2ccccc2CCc2ccccc21 [Amitryptiline hydrochloride] (20 µM),1.05,1.04,1.06,1.12,0.911 (inactive),0.996 (inactive),0.973 (inactive),1.01 (inactive),0.936 (inactive),1.01 (inactive),1.02 (inactive),1.01 (inactive)
OC[C@H](O)C(O)[C@@H](O)CO [L-Arabinitol] (50 µM),1.11,0.995,0.979,0.985,1 (inactive),0.956 (inactive),0.939 (inactive),1.06 (inactive),1.02 (inactive),0.981 (inactive),0.984 (inactive),0.908 (inactive)
Oc1c(Cl)cc(Cl)c(Cl)c1Cc1c(O)c(Cl)cc(Cl)c1Cl (20 µM),0,0.939,1.02,0,1.06 (inactive),0.00872 (active),0.0717 (active),1.06 (inactive),1.01 (inactive),1.37 (active),1.02 (inactive),0.0513 (active)
